Data reported in the supplement of paper PMC11001985.
A number with no mark means an inactive call.

compound: C#CCNC(=O)CCSSCCC(=O)NCCc1ccc(C=O)c(C=O)c1; assay: lysine labeling ratio R10:1 (500 µM / 50 µM probe), SILAC-ABPP in living cells; higher = lower intrinsic lysine reactivity toward the probe, active = 2 or less; conditions: HeLa; probe concentrations 500 vs 50 µM
Method in brief: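 An alkyne-tagged lysine probe with a disulfide linker labelled living HeLa cells in PBS at room temperature at either 50 µM or 500 µM, using SILAC light and heavy cells in forward and reverse label swaps. Lysates were mixed, clicked to biotin-azide, trypsin-digested, enriched on neutravidin, DTT-released, alkylated and measured by LC-MS/MS on a TIMS-TOF Pro. Each lysine's R is the filtered median high-probe/low-probe MS1 peptide ratio, combined as the median over forward and reverse replicates, with 20 as the upper limit.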

Chain of UniProt Q86XX4 (Q86XX4 whole entry): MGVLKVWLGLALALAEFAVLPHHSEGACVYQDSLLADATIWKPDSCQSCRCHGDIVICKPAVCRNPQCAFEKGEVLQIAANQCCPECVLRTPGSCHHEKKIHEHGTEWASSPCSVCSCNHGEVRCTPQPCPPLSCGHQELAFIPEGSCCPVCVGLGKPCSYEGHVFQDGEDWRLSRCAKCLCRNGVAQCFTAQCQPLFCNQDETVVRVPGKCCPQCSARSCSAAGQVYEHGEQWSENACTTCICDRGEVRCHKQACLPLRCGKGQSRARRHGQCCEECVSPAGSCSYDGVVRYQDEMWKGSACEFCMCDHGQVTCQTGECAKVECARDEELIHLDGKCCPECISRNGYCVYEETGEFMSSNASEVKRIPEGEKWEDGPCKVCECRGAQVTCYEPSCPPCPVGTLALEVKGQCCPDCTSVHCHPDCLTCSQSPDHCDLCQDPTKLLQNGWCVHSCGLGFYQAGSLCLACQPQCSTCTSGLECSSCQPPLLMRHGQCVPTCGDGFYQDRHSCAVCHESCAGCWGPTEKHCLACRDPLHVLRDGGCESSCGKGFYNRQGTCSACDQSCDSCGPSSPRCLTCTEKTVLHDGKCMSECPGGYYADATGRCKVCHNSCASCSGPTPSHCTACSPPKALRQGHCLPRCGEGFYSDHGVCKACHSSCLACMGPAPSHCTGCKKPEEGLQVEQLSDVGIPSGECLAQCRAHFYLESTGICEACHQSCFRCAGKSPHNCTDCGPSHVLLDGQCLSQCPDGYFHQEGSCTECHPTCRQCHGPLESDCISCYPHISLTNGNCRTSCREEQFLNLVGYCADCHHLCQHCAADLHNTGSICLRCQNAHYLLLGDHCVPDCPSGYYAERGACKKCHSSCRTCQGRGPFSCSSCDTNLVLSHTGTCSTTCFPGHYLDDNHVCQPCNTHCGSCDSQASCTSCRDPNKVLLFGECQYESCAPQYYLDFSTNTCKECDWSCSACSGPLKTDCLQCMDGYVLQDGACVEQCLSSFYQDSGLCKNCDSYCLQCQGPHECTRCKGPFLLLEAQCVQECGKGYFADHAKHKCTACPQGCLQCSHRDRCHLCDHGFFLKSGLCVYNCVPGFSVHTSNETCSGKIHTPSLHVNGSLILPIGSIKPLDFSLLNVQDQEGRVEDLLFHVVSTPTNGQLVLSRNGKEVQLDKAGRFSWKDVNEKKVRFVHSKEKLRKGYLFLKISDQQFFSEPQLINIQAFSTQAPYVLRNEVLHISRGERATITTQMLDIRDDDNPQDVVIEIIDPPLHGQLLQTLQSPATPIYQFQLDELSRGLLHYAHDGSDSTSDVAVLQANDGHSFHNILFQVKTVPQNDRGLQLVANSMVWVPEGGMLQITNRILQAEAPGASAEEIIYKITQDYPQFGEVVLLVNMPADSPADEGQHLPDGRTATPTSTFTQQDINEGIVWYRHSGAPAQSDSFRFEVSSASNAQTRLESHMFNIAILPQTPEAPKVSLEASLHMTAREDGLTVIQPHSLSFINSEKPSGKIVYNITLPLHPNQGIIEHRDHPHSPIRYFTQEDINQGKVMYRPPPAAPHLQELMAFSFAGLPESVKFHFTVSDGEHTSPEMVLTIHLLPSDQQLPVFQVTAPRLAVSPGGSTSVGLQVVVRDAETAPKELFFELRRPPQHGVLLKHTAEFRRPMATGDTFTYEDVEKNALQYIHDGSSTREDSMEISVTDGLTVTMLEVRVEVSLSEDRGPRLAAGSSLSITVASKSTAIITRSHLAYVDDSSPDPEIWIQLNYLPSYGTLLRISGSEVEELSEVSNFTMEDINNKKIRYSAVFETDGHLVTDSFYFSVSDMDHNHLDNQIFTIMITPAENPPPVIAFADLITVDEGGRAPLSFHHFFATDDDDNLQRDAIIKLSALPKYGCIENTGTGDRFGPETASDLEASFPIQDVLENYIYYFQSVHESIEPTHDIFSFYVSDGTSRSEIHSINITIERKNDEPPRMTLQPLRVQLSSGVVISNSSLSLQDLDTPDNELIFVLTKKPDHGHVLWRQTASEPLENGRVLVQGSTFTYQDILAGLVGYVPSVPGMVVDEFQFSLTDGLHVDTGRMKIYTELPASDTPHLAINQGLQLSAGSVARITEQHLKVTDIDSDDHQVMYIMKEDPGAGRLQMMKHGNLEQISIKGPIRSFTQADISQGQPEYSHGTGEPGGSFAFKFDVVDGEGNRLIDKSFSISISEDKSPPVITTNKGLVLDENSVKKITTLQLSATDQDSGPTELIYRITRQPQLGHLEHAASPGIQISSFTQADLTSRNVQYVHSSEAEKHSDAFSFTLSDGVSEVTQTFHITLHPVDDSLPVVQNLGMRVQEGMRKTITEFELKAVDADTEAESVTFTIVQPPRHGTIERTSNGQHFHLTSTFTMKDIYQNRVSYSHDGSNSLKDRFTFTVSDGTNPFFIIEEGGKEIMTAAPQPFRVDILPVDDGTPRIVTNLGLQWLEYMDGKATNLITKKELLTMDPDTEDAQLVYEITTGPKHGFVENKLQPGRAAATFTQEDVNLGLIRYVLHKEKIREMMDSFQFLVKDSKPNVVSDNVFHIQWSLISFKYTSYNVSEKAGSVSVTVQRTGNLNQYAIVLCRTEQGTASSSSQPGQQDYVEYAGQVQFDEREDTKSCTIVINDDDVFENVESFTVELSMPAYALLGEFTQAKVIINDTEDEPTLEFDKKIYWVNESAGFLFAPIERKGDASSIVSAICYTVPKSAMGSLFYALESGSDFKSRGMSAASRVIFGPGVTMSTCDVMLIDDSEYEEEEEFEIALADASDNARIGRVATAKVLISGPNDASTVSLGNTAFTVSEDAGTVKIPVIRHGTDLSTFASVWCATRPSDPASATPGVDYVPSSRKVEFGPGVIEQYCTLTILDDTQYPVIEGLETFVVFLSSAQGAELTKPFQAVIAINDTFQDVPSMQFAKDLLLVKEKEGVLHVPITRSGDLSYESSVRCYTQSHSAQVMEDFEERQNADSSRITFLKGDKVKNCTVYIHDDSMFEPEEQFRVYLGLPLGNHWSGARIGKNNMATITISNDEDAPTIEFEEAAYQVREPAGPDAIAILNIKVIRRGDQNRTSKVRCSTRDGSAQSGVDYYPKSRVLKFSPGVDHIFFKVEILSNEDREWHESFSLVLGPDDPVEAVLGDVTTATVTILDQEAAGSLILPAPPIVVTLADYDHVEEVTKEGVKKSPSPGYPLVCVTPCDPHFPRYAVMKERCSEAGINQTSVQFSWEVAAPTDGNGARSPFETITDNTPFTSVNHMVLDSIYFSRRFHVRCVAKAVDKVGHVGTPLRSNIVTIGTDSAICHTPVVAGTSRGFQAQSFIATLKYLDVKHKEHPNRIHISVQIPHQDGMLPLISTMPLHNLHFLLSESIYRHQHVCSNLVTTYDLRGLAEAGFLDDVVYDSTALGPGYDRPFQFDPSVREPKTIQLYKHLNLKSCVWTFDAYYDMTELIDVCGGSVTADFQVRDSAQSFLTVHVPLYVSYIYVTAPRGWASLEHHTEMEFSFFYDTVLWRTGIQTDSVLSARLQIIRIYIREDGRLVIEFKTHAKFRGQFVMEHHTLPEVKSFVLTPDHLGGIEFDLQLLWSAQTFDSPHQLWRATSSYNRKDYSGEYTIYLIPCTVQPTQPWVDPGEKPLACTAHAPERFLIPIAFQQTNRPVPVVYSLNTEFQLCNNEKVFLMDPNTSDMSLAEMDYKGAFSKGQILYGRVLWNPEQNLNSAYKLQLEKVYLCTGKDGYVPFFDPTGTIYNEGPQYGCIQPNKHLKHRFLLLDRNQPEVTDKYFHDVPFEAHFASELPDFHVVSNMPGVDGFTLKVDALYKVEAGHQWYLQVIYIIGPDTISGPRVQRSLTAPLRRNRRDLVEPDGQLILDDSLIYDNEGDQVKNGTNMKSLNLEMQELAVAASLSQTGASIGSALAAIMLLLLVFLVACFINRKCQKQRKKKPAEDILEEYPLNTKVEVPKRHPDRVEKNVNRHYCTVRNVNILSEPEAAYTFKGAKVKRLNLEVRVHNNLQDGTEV
Chain of UniProt P06733 (P06733 whole entry): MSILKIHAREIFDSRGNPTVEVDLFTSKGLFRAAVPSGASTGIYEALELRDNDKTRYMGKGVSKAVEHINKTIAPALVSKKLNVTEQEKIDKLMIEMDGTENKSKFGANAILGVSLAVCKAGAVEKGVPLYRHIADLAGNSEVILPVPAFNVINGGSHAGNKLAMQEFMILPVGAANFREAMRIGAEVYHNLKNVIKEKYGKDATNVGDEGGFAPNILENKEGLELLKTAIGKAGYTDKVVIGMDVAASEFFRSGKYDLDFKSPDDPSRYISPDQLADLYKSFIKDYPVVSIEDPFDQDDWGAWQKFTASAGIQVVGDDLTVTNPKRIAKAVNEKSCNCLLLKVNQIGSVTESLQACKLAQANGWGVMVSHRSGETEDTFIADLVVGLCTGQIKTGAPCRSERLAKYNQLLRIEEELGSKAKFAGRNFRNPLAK
Chain of UniProt P22087 (P22087 whole entry): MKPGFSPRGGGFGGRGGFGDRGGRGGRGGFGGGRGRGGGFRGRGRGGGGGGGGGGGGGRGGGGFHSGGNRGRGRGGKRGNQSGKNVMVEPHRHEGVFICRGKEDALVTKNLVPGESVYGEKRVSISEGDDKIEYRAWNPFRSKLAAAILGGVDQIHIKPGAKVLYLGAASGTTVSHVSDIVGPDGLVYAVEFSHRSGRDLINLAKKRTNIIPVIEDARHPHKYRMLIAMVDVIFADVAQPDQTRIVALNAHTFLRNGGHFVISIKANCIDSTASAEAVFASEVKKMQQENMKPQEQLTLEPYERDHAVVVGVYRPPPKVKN
Chain of UniProt Q6NZI2 (Q6NZI2 whole entry): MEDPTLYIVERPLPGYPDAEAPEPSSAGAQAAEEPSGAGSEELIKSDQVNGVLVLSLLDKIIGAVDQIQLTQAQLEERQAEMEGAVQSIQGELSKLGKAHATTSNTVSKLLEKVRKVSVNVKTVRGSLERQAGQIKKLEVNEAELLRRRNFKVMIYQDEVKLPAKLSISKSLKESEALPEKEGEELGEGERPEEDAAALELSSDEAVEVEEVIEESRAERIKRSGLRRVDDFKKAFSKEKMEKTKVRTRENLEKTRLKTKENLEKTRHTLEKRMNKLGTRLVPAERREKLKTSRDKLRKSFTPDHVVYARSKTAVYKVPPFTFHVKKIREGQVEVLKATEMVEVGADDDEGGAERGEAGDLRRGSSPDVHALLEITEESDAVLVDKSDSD

Target | lysine labeling ratio R10:1
FRAS1 (lysine site: K380) (UniProt Q86XX4) | 2.25
UniProt Q9UHN6 (lysine site: K846) | 1.51 (active)
DNAJC9 (lysine site: K198) (UniProt Q8WXX5) | 2.94
FBL (lysine site: K84) (UniProt P22087) | 3.62
FRAS1 (lysine site: K3093) (UniProt Q86XX4) | 3.29
ALDOA (lysine site: K42) (UniProt P04075) | 3
UniProt Q15149 (lysine site: K1659) | 6.06
ENO1 (lysine site: K422) (UniProt P06733) | 2.65
EPRS (lysine site: K498) (UniProt P07814) | 2.78
FLNA (lysine site: K1801) (UniProt P21333) | 3.7
UniProt Q6NZI2 (lysine site: K260) | 4.28
HNRNPM (lysine site: K242) (UniProt P52272) | 1.67 (active)
ITGB1 (lysine site: K575) (UniProt P05556) | 3.24
FLNB (lysine site: K1372) (UniProt O75369) | 2.69
VASN (lysine site: K154) (UniProt Q6EMK4) | 1.64 (active)
CD109 (lysine site: K471) (UniProt Q6YHK3) | 2.01
UniProt Q15149 (lysine site: K1573) | 2.01
